RT RNaseH block: inhibitors of HIV-1 reverse transcriptase RNase H; P04585; RT-RNase H RNA/DNA duplex cleavage, fluorescence; inhibition, % at 10 µM; hit rate 1.9% among 65,000; in the data active = inhibition above about 50%
RmlCD inh mix: RmlC/RmlD inhibition, mixture screen; hit rate 0.39% among 110,000; inhibition, % at 5.5 µM; RmlC/RmlD coupled enzyme inhibition, 384-well mixture HTS; AID 1532; in the data active = inhibition above about 30%, passing the limit was not always enough
RmlCD fluor art: RmlC/RmlD fluorescence artifact, counter-screen | shares compounds with RmlCD inh mix | RmlC/RmlD assay fluorescence artifact counter-screen | calls only | hit rate 96% among 360 | AID 1696; call rule not given here;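 note: compound alone with no enzyme and no substrates present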
Numbers without * were called inactive; i = inactive; · = no result given; + = active, no number. The sample as a whole holds a higher share of hits than the screen did.

SMILES | RT RNaseH block | RmlCD inh mix | RmlCD fluor art
Cc1cc(S(=O)(=O)N(Cc2ccc3c(c2)OCO3)CC2CCCO2)ccc1-n1cnnn1 (stereo not drawn) | -1 | -5 | ·
COC(=O)CSc1ccccc1C(=O)OC | -15 | 22 | ·
CCn1nnc(NC(=O)c2cccc(-c3cc4ccccc4oc3=O)c2)n1 | 0 | 56 | ·
CN(C)S(=O)(=O)c1ccc(-c2cn3ccccc3n2)cc1 | · | 40* | +
Cn1c(Cc2ccccc2)nnc1SCC(=O)c1ccc(Br)s1 | -8 | -54 | ·
CC1(C)Cc2nc(NCCCO)c(C#N)cc2CO1 | -12 | 44* | +
Cc1ccc(NC(=O)c2ccc3c(c2)N(CC(=O)N2CCCCC2)C(=O)C(C)(C)O3)cc1 | -11 | -14 | ·
CCCc1[nH][nH]c(=O)c1C(c1ccccc1)C(C#N)C#N (stereo not drawn) | -71 | 7 | ·
CC(Oc1ccc2oc(-c3ccccc3)c(C(=O)O)c2c1)C(=O)O (stereo not drawn) | -2 | 58* | +
CCN(CC)c1nc(N)c2c(N)nc3c(c2c1C#N)CC(c1ccccc1)O3 (stereo not drawn) | -34 | -95 | ·
CCOC(=O)c1ccc(N2C(=O)C3ON(c4ccccc4)C(c4ccco4)C3C2=O)cc1 (stereo not drawn) | -7 | -10 | ·
Cc1ccc(/C=C/C(=O)N2CC(C)CC(C)C2)o1 (stereo not drawn) | · | 12 | ·
COc1ccc2oc(=O)c(-c3nc4ccccc4o3)cc2c1 | · | 15 | ·
Cc1csc(NC(C)c2nc3cc(Cl)c(N4CCCCC4)cc3n2CCOCCO)n1 (stereo not drawn) | · | -4 | ·
CCN(CC)Cc1c(O)ccc2c(C)c(CC(=O)OC)c(=O)oc12 | -1 | 110* | +
CCN1CCCC1Cn1cnc2c([nH]c3cccc(Cl)c32)c1=O (stereo not drawn) | 4 | -4 | ·
COc1ccc2[nH]c(=O)c(CN(Cc3nnnn3Cc3ccco3)C3CCCCC3)cc2c1 | 33 | 31 | ·
O=C(CCn1nc(-c2ccccc2)ccc1=O)N1CCN(c2ccccn2)CC1 | -10 | · | ·
CCn1c2ccccc2c2nnc(SCc3ccccc3)nc21 | -34 | -2 | ·
COc1cc(Br)cc2cc(C(=O)N3CCCCC3C)c(=O)oc12 (stereo not drawn) | 4 | -17 | ·
Cc1cc(=O)oc2c(CN(CC(C)C)CC(C)C)c(O)ccc12 | · | 105* | +
Cc1oc2cc(O)ccc2c(=O)c1N1C(=O)c2ccccc2C1=O | 3 | 4 | ·
Cc1c(O)ccc2c3c(c(=O)oc12)CCCC3 | -26 | 70 | ·
CCOc1ccc(S(=O)(=O)n2nnc3ccccc32)cc1C(C)C | -17 | -6 | ·
CC(C)CN(Cc1c(O)ccc2c3c(c(=O)oc12)CCC3)CC(C)C | · | 95* | +
SMILES | RT RNaseH block | RmlCD inh mix | RmlCD fluor art
CCc1ccc2[nH]c(=O)c(C(c3nnnn3CC3CCCO3)N3CCCc4ccccc43)cc2c1 (stereo not drawn) | 8 | 6 | ·
CCc1nn(CC(=O)O)c(=O)c2ccccc12 | -25 | -7 | ·
COc1cccc(NC(=O)C23CCC(C)(C(=O)O2)C3(C)C)c1 (stereo not drawn) | · | 97 | ·
O=C(O)CC(c1cccc2ccccc12)n1cccc1 (stereo not drawn) | · | -12 | ·
CCCCCSc1nc2c(c(=O)[nH]c(=O)n2C)n1C | -29 | -2 | ·
COC(=O)Cc1c(C)c2ccc(OC(=O)c3ccccc3)cc2oc1=O | · | 64* | +
CCCCNC(=O)Nc1nnc(-c2ccc(Cl)cc2)o1 | · | -15 | ·
Nc1ccc2nc(-c3ccccc3)[nH]c2c1 | · | 100 | ·
COCC(=O)Nc1ccc(-c2cn3cccnc3n2)cc1 | -14 | 96* | +
Nc1ccc(-c2nc3c(Cl)cc(N)cc3[nH]2)cc1 | 2 | 50* | +
N#Cc1c(-c2cccs2)cc(C2CC2)nc1SCC(N)=O | · | -7 | ·
CCCCCCc1cc2cc(-c3nnc(-c4ccccc4OC)o3)c(=O)oc2cc1O | · | 181* | +
CC1=CC(c2ccccc2)n2nc(NS(=O)(=O)c3ccc(C)cc3)nc2N1 (stereo not drawn) | -6 | 54* | +
CCc1cc2c(CN3CCN(CCO)CC3)cc(=O)oc2cc1O | -11 | 61* | +
Cc1cc(=O)oc2cc(O)ccc12 | · | 84* | +
CC1(C)Cc2ccccc2-c2nc(NCCO)n(-c3ccccc3)c(=O)c21 | -3 | 51* | +
COc1ccc(C(=O)Nc2oc(-c3ccccc3)c(-c3ccccc3)c2C#N)cc1 | · | -18 | ·
CN(C(=O)C1CCOC1)c1nnc(-c2ccncc2)s1 (stereo not drawn) | -4 | 48* | +
COc1ccc(-c2cc(C(F)(F)F)c(C#N)c(SCC(=O)Nc3nc(C)co3)n2)cc1 | · | + | +
Nc1c(S(=O)(=O)c2cccs2)c2nc3ccccc3nc2n1CC1CCCO1 (stereo not drawn) | -6 | 53* | +
COc1ccc(-c2cc(=NCCC(=O)O)c3cc(C)ccc3o2)cc1 | · | · | +
CCn1c(CNC(=O)Cc2ccc(OC)cc2)nnc1SCC(=O)Nc1nccs1 | 3 | -5 | ·
Cc1cc(C)nc(SCC2COc3ccccc3O2)n1 (stereo not drawn) | -85 | -3 | ·
CC(=O)NC(=S)Nc1ccc(-c2nc3ccc(C)cc3s2)cc1 | · | -4 | ·
CC1CCCCC1NC(=O)c1ccc2c(c1)[nH]c(=O)n2C1CCCC1 (stereo not drawn) | -2 | -2 | ·
SMILES | RT RNaseH block | RmlCD inh mix | RmlCD fluor art
CCOc1cccc(SCc2noc(C(=O)NCC3CCCO3)c2C(=O)O)c1 (stereo not drawn) | · | 1 | ·
COc1ccc(-c2nc(C#N)c(N3CCC(C(N)=O)CC3)o2)cc1 | · | 50* | +
O=C(NC1CCCC1)C(c1cccs1)N(CC1CCCO1)C(=O)Cc1cccs1 (stereo not drawn) | 1 | 7 | ·
CCn1c(-c2c[nH]c3ccccc23)n[nH]c1=S | -21 | 2 | ·
O=C(CSc1nnnn1-c1cccnc1)NCc1cccs1 | 5 | 1 | ·
O=C(COc1ccccc1)Nc1nn[nH]n1 | 0 | · | ·
Cc1nn(C(=O)c2cccs2)c(C)c1CN1C(=O)c2ccccc2C1=O | 64* | -6 | ·
CCOC(=O)c1ccc(CNC(=O)c2cc3cccc(OC)c3oc2=O)o1 | -12 | · | ·
COc1ccc2nc(-c3ccc(N)cc3)[nH]c2c1 | · | 24 | ·
CCCCCn1c(=O)[nH]c2cc(C(=O)NCCCN3CCC(C)CC3)ccc2c1=O | 2 | 12 | ·
Cc1cccc(C(=O)N(C)c2nnc(-c3ccncc3)s2)c1 | -1 | 10 | ·
O=C(CSc1ncccn1)NCc1ccccc1 | 4 | -10 | ·
CCC(C)(C)n1nnnc1C(c1ccc(C)cc1)N1CCN(Cc2ccc3c(c2)OCO3)CC1 (stereo not drawn) | · | 8 | ·
Clc1ccc(-c2cn3cccnc3n2)cc1 | · | 40* | +
COc1ccc(Cl)cc1NC(=O)C(C)Sc1n[nH]c(N)n1 (stereo not drawn) | · | 9 | ·
CN1CCN(CCCNC(=O)c2ccc3c(c2)N(Cc2ccccc2)CCS3)CC1 | -4 | 38* | +
CC(C)OC(=O)c1cc2ccccc2[nH]1 | · | -10 | ·
CCOC(=O)c1cc2cc3ccccc3cc2[nH]1 | · | 125* | +
CNc1sc(C(=O)c2ccc(F)cc2)c(N)c1-c1nc2ccccc2s1 | · | -9 | ·
COc1ccc(-c2nnc(SC(C)C(=O)Nc3c(C)n(C)n(-c4ccccc4)c3=O)o2)cc1 (stereo not drawn) | · | -10 | ·
CCOC(=O)c1sc(Nc2nc3c(OC)cccc3s2)nc1C | 13 | 79* | +
S=C(c1ccc(-c2ccc(Cl)cc2Cl)o1)N1CCCCC1 | · | 11 | ·
COc1cccc(Nc2nnc(SCC(=O)N(CC(C)C)CC(C)C)s2)c1 | · | 3 | ·
COC(=O)Cc1c(C)c2ccc(O)c(CN3CCCC(C)C3)c2oc1=O (stereo not drawn) | · | 96* | +
COc1cccc(-c2nc(-c3ccc(NC(=O)c4cccnc4)cc3)no2)c1 | -1 | 7 | ·
O=C(NCc1ccco1)C1Cc2ccccc2CN1S(=O)(=O)c1ccccc1F (stereo not drawn) | 44 | · | ·

Source: PubChem (several laboratories)
